The supplement of paper PMC12645437, “Orthogonal IMiD-Degron Pairs Induce Selective Protein Degradation in Cells” (ACS Chemical Biology, 2025)
In all, about 8,300 sequences were measured (“log2 fold change of degron read counts, EGFP-low vs EGFP+ sorted cells (limma voom), compound-induced degradation”: median about -1.1, highest 2% from about 3.2 on). For the sample, the highest values were picked, then their nearest neighbours and some sequences at random.

T1: CRBN, Q96SW2
T1 chain: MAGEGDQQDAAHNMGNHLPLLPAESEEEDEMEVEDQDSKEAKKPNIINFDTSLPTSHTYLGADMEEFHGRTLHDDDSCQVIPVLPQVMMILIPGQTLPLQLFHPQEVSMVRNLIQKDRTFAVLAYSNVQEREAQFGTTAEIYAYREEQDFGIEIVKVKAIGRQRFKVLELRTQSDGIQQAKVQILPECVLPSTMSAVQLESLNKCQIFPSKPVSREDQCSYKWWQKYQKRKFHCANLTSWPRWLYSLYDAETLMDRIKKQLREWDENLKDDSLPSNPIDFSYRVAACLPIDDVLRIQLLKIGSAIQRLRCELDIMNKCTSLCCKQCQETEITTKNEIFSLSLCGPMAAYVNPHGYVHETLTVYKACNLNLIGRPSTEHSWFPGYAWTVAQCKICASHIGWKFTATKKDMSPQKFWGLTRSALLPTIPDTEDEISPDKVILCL


Target: T1, CRBN, Q96SW2
Assay: log2 fold change of degron read counts, EGFP-low vs EGFP+ sorted cells (limma voom), compound-induced degradation; higher = more compound-induced degradation of the degron-EGFP fusion; degrons are variants of IKZF1/3 zinc finger 2; compound dose not given here
Conditions: Jurkat, 18 h
[1] = compound: compound 19 (5-tert-butyl-thalidomide)
[2] = compound: compound 22 (5-morpholino-thalidomide)
[3] = compound: compound 33 (diphenyl IMiD analogue)
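Note: pooled lentiviral library of zinc finger degron-EGFP fusions in mCherry-positive Jurkat cells, FACS-sorted after compound exposure, with degron abundance counted by next-generation sequencing.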

Row | Sequence | log2 fold change of degron read counts [1] | log2 fold change of degron read counts [2] | log2 fold change of degron read counts [3] | log2 fold change of degron read counts (compound: thalidomide)
1 | FTCEICGAFFTQKGNLLRHIKL [46F_47T_49E_50I_52G_53A_54F_55F_67L_, Q9UKT9] | -0.327 | 0.0883 | 0.985 | 1.57
2 | FDCNICGAFFTQKGNLLRHIKL [46F_47D_49N_50I_52G_53A_54F_55F_67L_, Q9UKT9] | -1.62 | -1.63 | -0.882 | -0.692
3 | LDCEICGFECTQKGNLLRHIKL [46L_47D_49E_50I_52G_53F_54E_55C_67L_, Q9UKT9] | -1.93 | -2.68 | -2.74 | -1.97
4 | FTCPICGAKFTQKGNLLRHIKL [46F_47T_49P_50I_52G_53A_54K_55F_67L_, Q9UKT9] | 0.0311 | 2.04 | -0.046 | 2.35
5 | FNCPICGAKFTQKGNLLRHIKL [46F_47N_49P_50I_52G_53A_54K_55F_67L_, Q9UKT9] | 2.07 | 0.6 | -1.08 | 0.72
6 | FGCPICGAKFTQKGNLLRHIKL [46F_47G_49P_50I_52G_53A_54K_55F_67L_, Q9UKT9] | 3.59 | 1.76 | -0.616 | 1.31
7 | FQCNICGAKFTQKGNLLRHIKL [46F_47Q_49N_50I_52G_53A_54K_55F_67L_, Q9UKT9] | -1.16 | 1.71 | -0.442 | 3.26
8 | FCCPICGAKFTQKGNLLRHIKL [46F_47C_49P_50I_52G_53A_54K_55F_67L_, Q9UKT9] | 2.65 | 2.05 | 0.122 | 2.09
9 | FYCNICGAKFTQKGNLLRHIKL [46F_47Y_49N_50I_52G_53A_54K_55F_67L_, Q9UKT9] | 1.97 | 2.19 | -0.298 | -0.655
10 | FMCPICGAKFTQKGNLLRHIKL [46F_47M_49P_50I_52G_53A_54K_55F_67L_, Q9UKT9] | -0.0561 | 0.0581 | 0.821 | 0.888
11 | FQCPICGAKFTQKGNLLRHIKL [46F_47Q_49P_50I_52G_53A_54K_55F_67L_, Q9UKT9] | 0.535 | 3 | 0.562 | 3.44
12 | FSCPICGAKFTQKGNLLRHIKL [46F_47S_49P_50I_52G_53A_54K_55F_67L_, Q9UKT9] | 2.33 | 1.67 | -0.456 | 1.28
13 | FACPICGAKFTQKGNLLRHIKL [46F_47A_49P_50I_52G_53A_54K_55F_67L_, Q9UKT9] | 3.43 | 1.44 | -1.12 | 0.992
14 | FVCPICGAKFTQKGNLLRHIKL [46F_47V_49P_50I_52G_53A_54K_55F_67L_, Q9UKT9] | -0.253 | 1.93 | -0.152 | 2.45
15 | FMCNICGAKFTQKGNLLRHIKL [46F_47M_49N_50I_52G_53A_54K_55F_67L_, Q9UKT9] | -1.58 | -1.36 | -0.574 | -0.374
16 | FWCNVCGAPFTQKGNLLRHIKL [46F_47W_49N_50V_52G_53A_54P_55F_67L_, Q9UKT9] | 1.34 | 1.28 | 0.648 | -0.594
17 | FNCNQCGRAFTQKGNLLRHIKL [46F_47N_49N_50Q_52G_53R_54A_55F_67L_, Q9UKT9] | -2.53 | -3 | -2.84 | -2.82
18 | FLCNQCGRKFTQKGNLLRHIKL [46F_47L_49N_50Q_52G_53R_54K_55F_67L_, Q9UKT9] | -3.07 | -2.98 | -2.46 | -1.94
19 | FTCEVCGADFTQKGNLLRHIKL [46F_47T_49E_50V_52G_53A_54D_55F_67L_, Q9UKT9] | -1.27 | -0.646 | -0.114 | 0.571
20 | FWCDVCGAFFTQKGNLLRHIKL [46F_47W_49D_50V_52G_53A_54F_55F_67L_, Q9UKT9] | 0.953 | 1.36 | -0.00384 | -1.88
21 | FECNVCGAIFTQKGNLLRHIKL [46F_47E_49N_50V_52G_53A_54I_55F_67L_, Q9UKT9] | -2.34 | -1.7 | -0.347 | 0.492
22 | FVCEQCGAIFTQKGNLLRHIKL [46F_47V_49E_50Q_52G_53A_54I_55F_67L_, Q9UKT9] | -2.11 | -2.38 | -0.483 | -1.05
23 | FHCPICGAKFTQKGNLLRHIKL [46F_47H_49P_50I_52G_53A_54K_55F_67L_, Q9UKT9] | 2.6 | 2.09 | -0.0644 | 0.674
24 | FWCPICGAKFTQKGNLLRHIKL [46F_47W_49P_50I_52G_53A_54K_55F_67L_, Q9UKT9] | 2.94 | 3.43 | 1.1 | 0.827
25 | FRCPICGAKFTQKGNLLRHIKL [46F_47R_49P_50I_52G_53A_54K_55F_67L_, Q9UKT9] | -0.704 | 0.123 | 0.417 | 0.809
26 | FFCDQCGANFTQKGNLLRHIKL [46F_47F_49D_50Q_52G_53A_54N_55F_67L_, Q9UKT9] | -0.567 | -0.255 | -1.24 | -2.4
27 | FSCDVCGAPFTQKGNLLRHIKL [46F_47S_49D_50V_52G_53A_54P_55F_67L_, Q9UKT9] | 0.883 | -0.0159 | -0.896 | -0.557
28 | LQCNQCGFHCTQKGNLLRHIKL [46L_47Q_49N_50Q_52G_53F_54H_55C_67L_, Q9UKT9] | -2.12 | -2.37 | -2.09 | -1.42
